Key:
Assay in all cases: DAPPL (digital affinity profiling via proximity ligation, sequencing); 10 mM Tris-HCl pH 7.5, 50 mM NaCl, 1 mM DTT, 4% glycerol, room temperature, 30 min; GST-TFs on glutathione beads, 16-mer random dsDNA library, 0.1% formaldehyde crosslink after washing; high values mean tight binding
Conditions in all cases: protein: recombinant; tags: N-terminal GST; dsDNA, one strand shown
ERF = molecular target: T1, ERF (Homo sapiens, UniProt P50548 1-548)
T1 sequence: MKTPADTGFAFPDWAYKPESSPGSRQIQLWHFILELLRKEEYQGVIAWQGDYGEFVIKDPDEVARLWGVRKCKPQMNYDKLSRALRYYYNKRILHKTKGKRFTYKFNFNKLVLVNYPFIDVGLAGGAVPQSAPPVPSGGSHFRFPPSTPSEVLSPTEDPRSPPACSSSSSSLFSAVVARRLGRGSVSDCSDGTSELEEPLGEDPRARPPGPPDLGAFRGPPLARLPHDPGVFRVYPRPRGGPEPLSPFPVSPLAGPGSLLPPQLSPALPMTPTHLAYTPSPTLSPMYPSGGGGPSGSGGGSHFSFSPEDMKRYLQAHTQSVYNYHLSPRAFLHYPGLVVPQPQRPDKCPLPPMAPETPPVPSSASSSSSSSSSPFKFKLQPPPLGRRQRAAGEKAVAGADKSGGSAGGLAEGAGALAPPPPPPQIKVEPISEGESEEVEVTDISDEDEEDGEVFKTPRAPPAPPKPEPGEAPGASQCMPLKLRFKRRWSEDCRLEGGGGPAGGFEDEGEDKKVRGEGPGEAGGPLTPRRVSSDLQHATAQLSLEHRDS
Method in brief: (§1)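 GST fusions of human transcription factors were expressed in yeast and captured with glutathione beads. Once given DNA barcodes and pooled alongside a tag-only sample, they were incubated for 30 min at room temperature with 200 nmole of a random double-stranded 16-mer DNA library in Tris/NaCl/DTT/glycerol buffer, then washed, crosslinked (0.1% formaldehyde), proximity-ligated, PCR-amplified and sequenced on an Illumina NextSeq500. The binding signal of each hexamer is its read frequency for a factor divided by its frequency for the tag-only sample.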

ETV3L = molecular target: T2, ETV3L (Homo sapiens, UniProt Q6ZN32 1-361)
T2 sequence: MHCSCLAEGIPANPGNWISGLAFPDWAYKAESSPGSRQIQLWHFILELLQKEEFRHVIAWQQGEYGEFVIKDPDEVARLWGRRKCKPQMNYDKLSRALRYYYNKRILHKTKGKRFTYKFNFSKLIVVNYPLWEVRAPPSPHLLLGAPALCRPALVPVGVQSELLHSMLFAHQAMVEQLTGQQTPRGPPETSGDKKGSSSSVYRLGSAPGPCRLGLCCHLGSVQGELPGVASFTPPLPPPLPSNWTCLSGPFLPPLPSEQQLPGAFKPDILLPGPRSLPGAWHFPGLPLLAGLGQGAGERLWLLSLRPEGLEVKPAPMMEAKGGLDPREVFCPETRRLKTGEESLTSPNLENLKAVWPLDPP
Method in brief: as §1

ETS2 = molecular target: T3, ETS2 (Homo sapiens, UniProt P15036 1-469)
T3 sequence: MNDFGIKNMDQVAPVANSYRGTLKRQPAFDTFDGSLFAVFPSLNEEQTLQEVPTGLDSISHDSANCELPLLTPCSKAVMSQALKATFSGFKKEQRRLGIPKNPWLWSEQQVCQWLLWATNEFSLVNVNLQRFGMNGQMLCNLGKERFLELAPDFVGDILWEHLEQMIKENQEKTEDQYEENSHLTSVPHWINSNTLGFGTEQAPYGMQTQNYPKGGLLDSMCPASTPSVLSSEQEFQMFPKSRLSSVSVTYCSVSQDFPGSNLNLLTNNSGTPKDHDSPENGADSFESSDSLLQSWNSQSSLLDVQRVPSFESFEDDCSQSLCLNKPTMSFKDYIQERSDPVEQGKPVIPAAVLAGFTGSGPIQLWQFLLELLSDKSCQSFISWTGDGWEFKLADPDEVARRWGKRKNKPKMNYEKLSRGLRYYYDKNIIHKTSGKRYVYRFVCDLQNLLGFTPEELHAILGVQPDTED
Method in brief: as §1

SPDEF = molecular target: T4, SPDEF (Homo sapiens, UniProt O95238 1-335)
T4 sequence: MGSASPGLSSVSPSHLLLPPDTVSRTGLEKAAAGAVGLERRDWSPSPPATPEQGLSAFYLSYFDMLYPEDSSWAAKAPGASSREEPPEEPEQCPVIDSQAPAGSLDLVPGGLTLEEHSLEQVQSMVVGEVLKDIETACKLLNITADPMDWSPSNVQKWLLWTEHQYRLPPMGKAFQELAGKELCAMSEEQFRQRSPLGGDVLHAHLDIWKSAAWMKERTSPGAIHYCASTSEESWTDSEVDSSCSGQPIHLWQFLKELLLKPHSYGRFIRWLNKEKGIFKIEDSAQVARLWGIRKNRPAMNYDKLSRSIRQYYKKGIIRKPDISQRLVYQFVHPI
Method in brief: as §1

ETV7 = molecular target: T5, ETV7 (Homo sapiens, UniProt Q9Y603 1-341)
T5 sequence: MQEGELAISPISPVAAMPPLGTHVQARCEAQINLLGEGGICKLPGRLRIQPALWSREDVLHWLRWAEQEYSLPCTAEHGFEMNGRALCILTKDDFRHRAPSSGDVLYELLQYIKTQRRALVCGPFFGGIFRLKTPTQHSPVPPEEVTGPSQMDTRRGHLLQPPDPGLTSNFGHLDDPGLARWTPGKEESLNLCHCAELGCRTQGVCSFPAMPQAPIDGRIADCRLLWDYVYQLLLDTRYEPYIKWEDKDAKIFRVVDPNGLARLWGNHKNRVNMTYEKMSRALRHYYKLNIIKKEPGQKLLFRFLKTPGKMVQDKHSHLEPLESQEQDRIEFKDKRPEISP
Method in brief: as §1

ELF5 = molecular target: T6, ELF5 (Homo sapiens, UniProt Q9UKW6-2 1-255)
T6 sequence: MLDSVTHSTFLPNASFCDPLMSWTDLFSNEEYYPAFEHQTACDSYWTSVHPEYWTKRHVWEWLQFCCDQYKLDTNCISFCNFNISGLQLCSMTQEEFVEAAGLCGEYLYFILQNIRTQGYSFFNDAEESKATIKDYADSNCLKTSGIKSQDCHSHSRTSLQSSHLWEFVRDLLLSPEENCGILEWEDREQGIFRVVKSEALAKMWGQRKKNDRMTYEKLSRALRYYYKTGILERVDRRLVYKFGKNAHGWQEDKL
Method in brief: as §1

ETV3 = molecular target: T7, ETV3 (Homo sapiens, UniProt P41162-2 1-143)
T7 sequence: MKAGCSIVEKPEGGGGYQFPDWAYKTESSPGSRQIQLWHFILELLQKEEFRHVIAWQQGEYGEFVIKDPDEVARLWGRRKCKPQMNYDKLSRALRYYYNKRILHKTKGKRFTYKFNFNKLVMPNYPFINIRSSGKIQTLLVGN
Method in brief: as §1

ETV6 = ETV6 (Homo sapiens, UniProt P41212 1-452)
Chain of ETV6 (P41212 whole entry): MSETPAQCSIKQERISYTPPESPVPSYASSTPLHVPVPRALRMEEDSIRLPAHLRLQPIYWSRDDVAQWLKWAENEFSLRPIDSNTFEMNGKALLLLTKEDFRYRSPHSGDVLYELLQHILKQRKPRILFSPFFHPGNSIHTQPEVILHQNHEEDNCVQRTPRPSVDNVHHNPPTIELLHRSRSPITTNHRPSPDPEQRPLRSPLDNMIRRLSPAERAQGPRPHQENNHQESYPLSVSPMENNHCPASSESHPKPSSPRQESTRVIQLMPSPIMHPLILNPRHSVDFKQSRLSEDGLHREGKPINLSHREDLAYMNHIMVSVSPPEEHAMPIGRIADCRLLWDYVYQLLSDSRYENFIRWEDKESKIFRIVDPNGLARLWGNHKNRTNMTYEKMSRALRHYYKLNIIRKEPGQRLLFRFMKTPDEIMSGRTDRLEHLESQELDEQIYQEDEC
Method in brief: as §1

Sequence	binding signal (ERF)	binding signal (ETV3L)	binding signal (ETS2)	binding signal (SPDEF)	binding signal (ETV7)	binding signal (ELF5)	binding signal (ETV3)	binding signal (ETV6)
ATCCCC	1.43 fold enrichment (6-mer frequency, TF over GST control)	1.41 fold enrichment (6-mer frequency, TF over GST control)	1.29 fold enrichment (6-mer frequency, TF over GST control)	1.41 fold enrichment (6-mer frequency, TF over GST control)	1.3 fold enrichment (6-mer frequency, TF over GST control)	1.46 fold enrichment (6-mer frequency, TF over GST control)	1.35 fold enrichment (6-mer frequency, TF over GST control)	1.29 fold enrichment (6-mer frequency, TF over GST control)
TTAGTT	1.37 fold enrichment (6-mer frequency, TF over GST control)	1.35 fold enrichment (6-mer frequency, TF over GST control)	1.23 fold enrichment (6-mer frequency, TF over GST control)	1.38 fold enrichment (6-mer frequency, TF over GST control)	1.25 fold enrichment (6-mer frequency, TF over GST control)	1.24 fold enrichment (6-mer frequency, TF over GST control)	1.45 fold enrichment (6-mer frequency, TF over GST control)	1.38 fold enrichment (6-mer frequency, TF over GST control)
AGCTCT	1.16 fold enrichment (6-mer frequency, TF over GST control)	1.34 fold enrichment (6-mer frequency, TF over GST control)	1.16 fold enrichment (6-mer frequency, TF over GST control)	1.03 fold enrichment (6-mer frequency, TF over GST control)	1.17 fold enrichment (6-mer frequency, TF over GST control)	1.12 fold enrichment (6-mer frequency, TF over GST control)	1.21 fold enrichment (6-mer frequency, TF over GST control)	1.17 fold enrichment (6-mer frequency, TF over GST control)
CTGGCT	1.43 fold enrichment (6-mer frequency, TF over GST control)	1.3 fold enrichment (6-mer frequency, TF over GST control)	1.19 fold enrichment (6-mer frequency, TF over GST control)	1.23 fold enrichment (6-mer frequency, TF over GST control)	1.38 fold enrichment (6-mer frequency, TF over GST control)	1.19 fold enrichment (6-mer frequency, TF over GST control)	1.18 fold enrichment (6-mer frequency, TF over GST control)	1.18 fold enrichment (6-mer frequency, TF over GST control)
CTGGAT	1.43 fold enrichment (6-mer frequency, TF over GST control)	1.5 fold enrichment (6-mer frequency, TF over GST control)	1.4 fold enrichment (6-mer frequency, TF over GST control)	1.42 fold enrichment (6-mer frequency, TF over GST control)	1.22 fold enrichment (6-mer frequency, TF over GST control)	1.3 fold enrichment (6-mer frequency, TF over GST control)	1.37 fold enrichment (6-mer frequency, TF over GST control)	1.21 fold enrichment (6-mer frequency, TF over GST control)
TGGTTT	1.53 fold enrichment (6-mer frequency, TF over GST control)	1.51 fold enrichment (6-mer frequency, TF over GST control)	1.54 fold enrichment (6-mer frequency, TF over GST control)	1.49 fold enrichment (6-mer frequency, TF over GST control)	1.44 fold enrichment (6-mer frequency, TF over GST control)	1.54 fold enrichment (6-mer frequency, TF over GST control)	1.52 fold enrichment (6-mer frequency, TF over GST control)	1.67 fold enrichment (6-mer frequency, TF over GST control)
CAAATA	1.23 fold enrichment (6-mer frequency, TF over GST control)	1.1 fold enrichment (6-mer frequency, TF over GST control)	1.14 fold enrichment (6-mer frequency, TF over GST control)	1.09 fold enrichment (6-mer frequency, TF over GST control)	1.16 fold enrichment (6-mer frequency, TF over GST control)	1.06 fold enrichment (6-mer frequency, TF over GST control)	1.1 fold enrichment (6-mer frequency, TF over GST control)	1.07 fold enrichment (6-mer frequency, TF over GST control)
TCTTAG	1.21 fold enrichment (6-mer frequency, TF over GST control)	1.35 fold enrichment (6-mer frequency, TF over GST control)	1.13 fold enrichment (6-mer frequency, TF over GST control)	1.24 fold enrichment (6-mer frequency, TF over GST control)	1.18 fold enrichment (6-mer frequency, TF over GST control)	1.21 fold enrichment (6-mer frequency, TF over GST control)	1.2 fold enrichment (6-mer frequency, TF over GST control)	1.19 fold enrichment (6-mer frequency, TF over GST control)
CCTTAA	1.29 fold enrichment (6-mer frequency, TF over GST control)	1.44 fold enrichment (6-mer frequency, TF over GST control)	1.29 fold enrichment (6-mer frequency, TF over GST control)	1.44 fold enrichment (6-mer frequency, TF over GST control)	1.21 fold enrichment (6-mer frequency, TF over GST control)	1.44 fold enrichment (6-mer frequency, TF over GST control)	1.35 fold enrichment (6-mer frequency, TF over GST control)	1.26 fold enrichment (6-mer frequency, TF over GST control)
CGCTTC	2.11 fold enrichment (6-mer frequency, TF over GST control)	2.03 fold enrichment (6-mer frequency, TF over GST control)	2.07 fold enrichment (6-mer frequency, TF over GST control)	2 fold enrichment (6-mer frequency, TF over GST control)	1.9 fold enrichment (6-mer frequency, TF over GST control)	2.14 fold enrichment (6-mer frequency, TF over GST control)	2.09 fold enrichment (6-mer frequency, TF over GST control)	2.35 fold enrichment (6-mer frequency, TF over GST control)
CCTATG	1.11 fold enrichment (6-mer frequency, TF over GST control)	1.21 fold enrichment (6-mer frequency, TF over GST control)	1.19 fold enrichment (6-mer frequency, TF over GST control)	1.25 fold enrichment (6-mer frequency, TF over GST control)	1.27 fold enrichment (6-mer frequency, TF over GST control)	1.16 fold enrichment (6-mer frequency, TF over GST control)	1.29 fold enrichment (6-mer frequency, TF over GST control)	1.17 fold enrichment (6-mer frequency, TF over GST control)
ATTTGG	1.54 fold enrichment (6-mer frequency, TF over GST control)	1.46 fold enrichment (6-mer frequency, TF over GST control)	1.38 fold enrichment (6-mer frequency, TF over GST control)	1.34 fold enrichment (6-mer frequency, TF over GST control)	1.41 fold enrichment (6-mer frequency, TF over GST control)	1.37 fold enrichment (6-mer frequency, TF over GST control)	1.35 fold enrichment (6-mer frequency, TF over GST control)	1.45 fold enrichment (6-mer frequency, TF over GST control)
ATTCCT	1.2 fold enrichment (6-mer frequency, TF over GST control)	1.32 fold enrichment (6-mer frequency, TF over GST control)	1.39 fold enrichment (6-mer frequency, TF over GST control)	1.32 fold enrichment (6-mer frequency, TF over GST control)	1.39 fold enrichment (6-mer frequency, TF over GST control)	1.68 fold enrichment (6-mer frequency, TF over GST control)	1.47 fold enrichment (6-mer frequency, TF over GST control)	1.35 fold enrichment (6-mer frequency, TF over GST control)
ACCTTA	1.29 fold enrichment (6-mer frequency, TF over GST control)	1.19 fold enrichment (6-mer frequency, TF over GST control)	1.16 fold enrichment (6-mer frequency, TF over GST control)	1.3 fold enrichment (6-mer frequency, TF over GST control)	1.21 fold enrichment (6-mer frequency, TF over GST control)	1.26 fold enrichment (6-mer frequency, TF over GST control)	1.17 fold enrichment (6-mer frequency, TF over GST control)	1.21 fold enrichment (6-mer frequency, TF over GST control)
TGCTAG	1.21 fold enrichment (6-mer frequency, TF over GST control)	1.29 fold enrichment (6-mer frequency, TF over GST control)	1.04 fold enrichment (6-mer frequency, TF over GST control)	1.09 fold enrichment (6-mer frequency, TF over GST control)	1.16 fold enrichment (6-mer frequency, TF over GST control)	1.09 fold enrichment (6-mer frequency, TF over GST control)	1.13 fold enrichment (6-mer frequency, TF over GST control)	1.05 fold enrichment (6-mer frequency, TF over GST control)
CAATTT	1.36 fold enrichment (6-mer frequency, TF over GST control)	1.33 fold enrichment (6-mer frequency, TF over GST control)	1.28 fold enrichment (6-mer frequency, TF over GST control)	1.21 fold enrichment (6-mer frequency, TF over GST control)	1.31 fold enrichment (6-mer frequency, TF over GST control)	1.29 fold enrichment (6-mer frequency, TF over GST control)	1.43 fold enrichment (6-mer frequency, TF over GST control)	1.32 fold enrichment (6-mer frequency, TF over GST control)

From PMC7862700, “An all-to-all approach to the identification of sequence-specific readers for epigenetic DNA modifications on cytosine”
